The text below walks through data of PubChem BioAssay (NCATS).

Usually viability stands for a read-out of living cells in per cent, often relative to untreated cells.

Results filed as inconclusive are left out. Active and inactive are the calls of the source. Calls come from the whole dose curve; as a rule, active = well fitted cell-killing curve with a large enough effect; inconclusive = small, poorly fitted or top-dose-only effect, or effect the other way; inactive = no such curve, though single readings can be large or run the other way.
Potency is the fitted concentration of half-maximal effect.

The test is described as follows: Quantitative High-Throughput drug screen in 47 multiple myeloma cell lines against the NCATS MIPE library collection: ARD_JJKsccE7 cell viability assay (AID 1918929). The following applies: ARD myeloma cell line viability, CellTiter-Glo, 48 h; series mostly up to 45.8 µM; viability: at the top concentration. From the text:
PI: Beverly A. Mock Ph.D.
Laboratory of Cancer Biology and Genetics,
Center for Cancer Research, National Cancer Institute,
National Institute of Health, Bethesda, Maryland
Drug resistance and disease progression are common in multiple myeloma (MM) patients, underscoring the need for new therapeutic combinations. […] We hypothesized that effective combinations would reduce MYC expression and enhance p16 activity. […] These preclinical data identify potentially useful drug combinations for evaluation in drug-resistant MM and reveal potential mechanisms of combined drug sensitivity.
Described herein is the primary MIPE qHTS used to cherrypick compounds. Validated compounds were then further tested for potential synergistic activiy.
[1] Peat TJ, Gaikwad SM, Dubois W, Gyabaah-Kessie N, Zhang S, Gorjifard S, Phyo Z, Andres M, Hughitt VK, Simpson RM, Miller MA, Girvin AT, Taylor A, Williams D, D'Antonio N, Zhang Y, Rajagopalan A, Flietner E, Wilson K, Zhang X, Shinn P, Klumpp-Thomas C, McKnight C, Itkin Z, Chen L, Kazandijian D, Zhang J, Michalowski AM, Simmons JK, Keats J, Thomas CJ, Mock BA. Drug combinations identified by high-throughput screening promote cell cycle transition and upregulate Smad pathways in myeloma. Cancer Lett. 2023 Aug 1;568:216284. doi: 10.1016/j.canlet.2023.216284. Epub 2023 Jun 24. PMID: 37356470; PMCID: PMC10408729.
SEQUENCE No. (e.g., 1, 2, 3, etc.); […] (e.g., Cells, Incubation, Reagent, etc.); VALUE and DESCRIPTION.
1; Cells; 5 uL; white, solid bottom 1536-well Greiner assay plate.
2; Compounds; 23 nL; Kalypsis pin tool (Wako USA) equipped with a 1536-well pin head to transfer to the assay plates.
3; Incubation; 48 hours; 37C incubation.
4; Reagent;5uL; CellTiter Glo (Promega).
5; Detector; 425V; Luminescence; Viewlux PerkinElmer.
NOTES (numbers refer to Sequence numbers above)
1. The cell-based screening methods employed in this study were like those previously published. Briefly, the corresponding myeloma cell lines were screened in 1,536-well plates with 500 cells, 5-uL per well for inhibition of cell viability (assessed by measuring ATP levels with CellTiterGlo).
2. NCATS MIPE 4.0 library of approved and investigational drugs were added using the Kalypsis pin tool. Wells treated with DMSO only for 100% viability and media only wells for 0% viability were used as controls.
3. The assay plates were covered and incubated for 48 hours in a 37C, 5% CO2 incubator with controlled humidity.
4. After 48 hours, CellTilter-GloTM luminescent substrate mix (Promega) reagent was added to the assay plate and plates we incubated for 5 min at room temperature.
5. Signal was measured as median relative luminescence units on a ViewLux (PerkinElmer) multiplate reader.
[1] Heske CM, Davis MI, Baumgart JT, Wilson K, Gormally MV, Chen L, Zhang X, Ceribelli M, Duveau DY, Guha R, Ferrer M, Arnaldez FI, Ji J, Tran HL, Zhang Y, Mendoza A, Helman LJ, Thomas CJ. Matrix Screen Identifies Synergistic Combination of PARP Inhibitors and Nicotinamide Phosphoribosyltransferase (NAMPT) Inhibitors in Ewing Sarcoma. Clin Cancer Res. 2017 Dec 1;23(23):7301-7311. doi: 10.1158/1078-0432.CCR-17-1121. Epub 2017 Sep 12. PMID: 28899971; PMCID: PMC6636827.
In general terms: Cellular ATP, detected with luciferase, serves as a proxy for viable cell number.
Consider `CO[C@@H]1C(N(C)C(=O)c2ccccc2)C[C@H]2O[C@]1(C)n1c3ccccc3c3c4c(c5c6ccccc6n2c5c31)C(=O)NC4=O` (stereo not given in full), for which the Potency was 1.87 µM (active).

In the case of `CC(=O)OCC(=O)[C@@]12OC(C)(C)O[C@H]1C[C@H]1[C@@H]3C[C@H](F)C4=CC(=O)C=C[C@]4(C)[C@@]3(F)[C@@H](O)C[C@@]12C`, the Potency is 0.0148 µM (active).

Turning to `NS(=O)(=O)c1ccc(Nc2nc(OCC3CCCCC3)c3[nH]cnc3n2)cc1`, the Potency is 16.6 µM (active).

Regarding `Cc1ccccc1-n1c(Cn2nc(-c3cccc(O)c3)c3c(N)ncnc32)nc2cccc(C)c2c1=O`, the Potency is 1.05 µM (active).

With `CC1=C(C(=O)Nc2cc3cn[nH]c3cc2F)C(c2ccc(C(F)(F)F)cc2)CC(=O)N1` (stereo not given), the “viability” value is 130% (inactive).

With `CCC(C)SSc1ncc[nH]1` (stereo not given), the Potency is 5.26 µM (active).

`CCCCCOC(=O)Nc1nc(=O)n([C@@H]2O[C@H](C)[C@@H](O)C2O)cc1F` (stereo not given in full): the “viability” value is 104% (inactive).

In the case of `CCOC(=O)N1CCN([N+]([O-])=NOc2cc(ON=[N+]([O-])N3CCN(C(=O)OCC)CC3)c([N+](=O)[O-])cc2[N+](=O)[O-])CC1`, the Potency was 0.0526 µM (active).

With `CCN(CC)CCCCNc1nc2cc(Cl)c(Cl)cc2nc1-c1ccc(-c2cccs2)s1`, the Potency is 8.33 µM (active).

`c1ccc(CNc2nc(N3CCOc4ccccc43)nc3c2CCCC3)cc1`: the Potency was 20.9 µM (active).

For `Cn1c(=O)c(-c2c(Cl)cccc2Cl)cc2cnc(Nc3cccc(C(=O)O)c3)nc21`, the Potency is 0.469 µM (active).

Take `CCCCc1ccc(NS(=O)(=O)c2ccc(C)c(C(=O)N3CCN(c4cccc(C)c4C)CC3)c2)cc1`: the “viability” value is 117% (inactive).

With `Nc1ccn([C@@H]2O[C@H](CO)[C@@H](O)[C@H]2O)c(=O)n1`, the “viability” value is 87.6% (inactive).

Take `COc1cc([C@H]2Oc3cc([C@H]4Oc5cc(O)cc(O)c5C(=O)[C@H]4O)ccc3O[C@H]2CO)ccc1O`: the “viability” value is 140% (inactive).

Consider `C[C@@H](O)[C@H]1C(=O)N2C(C(=O)OCOC(=O)C(C)(C)C)=C(SC3CN(C4=NCCS4)C3)[C@H](C)[C@H]12`, for which the “viability” value was 88.2% (inactive).

Take `C[C@H](c1ccc(F)cc1CCCC(=O)O)N(c1cc(F)ccc1F)S(=O)(=O)c1ccc(Cl)cc1`: the “viability” value was 121% (inactive).

With `COc1ccc2cc1Oc1ccc(cc1)C[C@H]1c3cc(c(OC)cc3CCN1C)Oc1c(OC)c(OC)cc3c1[C@H](C2)N(C)CC3`, the Potency was 6.62 µM (active).

For `CNC1[C@H](O)C(O[C@@H]2C(O)C(O[C@H]3O[C@H]([C@@H](C)NC)CC[C@H]3N)[C@@H](N)C[C@H]2N)OC[C@]1(C)O` (stereo not given in full), the “viability” value was 102% (inactive).

Take `COc1cc2c(cc1OC)[C@@H]1Cc3ccc(OC)c(OC)c3CN1CC2`: the “viability” value was 122% (inactive).

Turning to `Nc1nc(Cl)nc2c1ncn2[C@@H]1O[C@H](CO)[C@@H](O)[C@H]1F`, the Potency is 0.418 µM (active).

Regarding `CCOC(=O)N1c2ccc(C(F)(F)F)cc2[C@@H](N(Cc2cc(C(F)(F)F)cc(C(F)(F)F)c2)C(=O)OC)C[C@H]1CC`, the “viability” value is 111% (inactive).

Consider `CN[C@@H](C)[C@H]1[C@H](O)C[C@@]2(C)[C@@H]3CC[C@H]4C(C)(C)[C@@H](NC)CC[C@@]45C[C@@]35CC[C@]12C`, for which the “viability” value is 104% (inactive).

As to `Cc1ccc2c(c1)C(=O)[C@]1(O)CCN(c3ccccc3)C1=N2`, the “viability” value is 106% (inactive).

On to `COc1c(C)cnc(Cn2cnc3c(Cl)nc(N)nc32)c1C`, for which the Potency is 0.0418 µM (active).

As for `O=C(CCCN1CCN(c2ccc(F)cc2)CC1)NC1c2ccccc2CSc2ccccc21` (stereo not given), the Potency is 3.32 µM (active).

As for `NS(=O)(=O)c1cc(Cl)c(Cl)c(S(N)(=O)=O)c1`, the “viability” value was 135% (inactive).

As for `CO[C@H]1C=CO[C@@]2(C)Oc3c(C)c(O)c4c(O)c(c(C=NN5CCN(C)CC5)c(O)c4c3C2=O)NC(=O)C(C)=CC=C[C@H](C)[C@H](O)[C@@H](C)[C@@H](O)[C@@H](C)[C@H](OC(C)=O)[C@H]1C`, the “viability” value was 136% [at 15.3 µM] (inactive).

Take `C[C@@H]1O[C@@H](O[C@H]2CC[C@@]3(C)[C@H](CC[C@@H]4[C@H]3C[C@@H](O)[C@]3(C)[C@@H](C5=CC(=O)OC5)CC[C@]43O)C2)C[C@H](O)[C@@H]1O[C@H]1C[C@H](O)[C@H](O[C@H]2C[C@H](O)[C@@H](O)[C@@H](C)O2)[C@H](C)O1` (stereo in doubt): the Potency is 0.121 µM (active).

As for `C=CC[N+]1([C@H]2C[C@H]3[C@@H]4CC[C@H]5C[C@H](O)[C@@H](N6CCOCC6)C[C@]5(C)[C@@H]4CC[C@]3(C)[C@H]2OC(C)=O)CCCC1`, the “viability” value was 130% (inactive).

For the molecule `COc1cccc(OC)c1-c1cc(C(=O)NC2(C(=O)O)C3CC4CC(C3)CC2C4)nn1-c1ccnc2cc(Cl)ccc12` (stereo not given), the “viability” value is 127% (inactive).

For `Cc1nc2c([nH]1)CCN(C(=O)c1ccc(NC(=O)c3ccccc3-c3ccccc3)cc1)c1ccccc1-2`, the “viability” value is 92.9% (inactive).

As for `CC(C)N(CCCNC(=O)Nc1ccc(C(C)(C)C)cc1)C[C@H]1O[C@@H](n2cc(Br)c3c(N)ncnc32)[C@H](O)[C@H]1O`, the “viability” value is 103% (inactive).

Turning to `CC1C(=O)OC2C(O)C34C5CC(C(C)(C)C)C36C(OC(=O)C6O)OC4(C(=O)O5)C12O` (stereo not given), the “viability” value was 139% (inactive).

With `COc1ccc(-c2nc3ccc(C4=NNC(=O)CC4C)cc3[nH]2)cc1` (stereo not given), the “viability” value was 114% (inactive).

Consider `O=C(NCCCCN1CCOCC1)c1cc2ccccc2o1`, for which the “viability” value was 127% (inactive).

Consider `CC(=O)NCCC(=O)N[C@@H](CCC(N)=O)C(=O)N[C@@H](CO)C(=O)N[C@@H](CCC(N)=O)C(=O)N[C@@H](CCC(N)=O)C(=O)N[C@H](C(=O)N[C@@H](Cc1ccccc1)C(=O)N[C@]1(C)CCCCCCC=CCCC[C@@](C)(C(=O)N[C@@H](CCC(N)=O)C(=O)N[C@@H](CC(N)=O)C(N)=O)NC(=O)[C@H](CC(C)C)NC(=O)[C@H](CC(C)C)NC(=O)[C@@H](CCCNC(=N)N)NC(=O)[C@H](Cc2c[nH]c3ccccc23)NC(=O)[C@H](CC(C)C)NC(=O)[C@H](CC(N)=O)NC1=O)[C@H](C)O`, for which the “viability” value was 139% (inactive).

Turning to `CC[C@H](C)C(=O)O[C@H]1C[C@H](O)C=C2C=C[C@H](C)[C@H](CC[C@@H](O)C[C@@H](O)CC(=O)O)[C@H]21`, the “viability” value was 125% (inactive).

Turning to `COc1cc(Cl)cn2c(-c3cccc(NC4CNC4)n3)cnc12`, the Potency is 16.6 µM (active).

Regarding `CC(=O)N1CCN(c2ccc(OCc3nn(C)c(C)c3-c3cccc4c(CCCOc5cc(C)c(Cl)c(C)c5)c(C(=O)O)n(Cc5cccnc5)c34)cc2)CC1`, the Potency was 20.9 µM (active).

Turning to `CC1CNc2c(cccc2S(=O)(=O)N[C@@H](CCCN=C(N)N)C(=O)N2CC[C@@H](C)C[C@@H]2C(=O)O)C1` (stereo not given in full), the “viability” value is 98.3% (inactive).
